ChEMBL document CHEMBL4513146, “CO-ADD screening of Karazin Kharkiv National University (Ukraine) compounds”
Measured potencies and affinities stand elsewhere.

How the values were obtained:
[1] = tested on: Klebsiella pneumoniae; settings: Concentration 32 ug.mL-1;; ASSAY_TEST Inhibition of Bacterial Growth; detection method Absorption (OD600); MEDIA CAMHB; plate type 384well; NBS; CORNING #3640; time 18 hr
[2] = tested on: Candida albicans; settings: Concentration 32 ug.mL-1; ASSAY_TEST Inhibition of Fungal Growth; detection method Absorption (OD530)
[3] = tested on: Cryptococcus neoformans; settings: Concentration 32 ug.mL-1; ASSAY_TEST Inhibition of Fungal Growth; detection method Resazurin; Absorption (OD600-OD570); plate type 384well; NBS; CORNING #3640

| Structure (SMILES) | Inhibition [1] | Inhibition [2] | Inhibition [3] |
| --- | --- | --- | --- |
| O=C(Cn1nc2c3cc(F)ccc3ncn2c1=O)Nc1ccc2c(c1)OCO2 | 1.07% | 3.33% | -3.11% |
| Cc1cc(C)c(NC(=O)Cn2nc3n(C)c(=O)c4c(c(-c5ccccc5)cn4C)n3c2=O)c(C)c1 | 4.68% | 0.24% | -1.33% |
| CCCCn1c(=O)c2sccc2n2c(CCC(=O)NCCC34CC5CC(CC(C5)C3)C4)nnc12 | 8.76% | -0.35% | -18.41% |
| CCCCN(C)c1ccc2nnc(CCc3nc(-c4cccc(Br)c4)no3)n2n1 | 13.86% | 15.05% | -17.7% |
| O=S(=O)(c1ccc2nncn2c1)N(Cc1cc(F)cc(F)c1)c1cc(F)cc(F)c1 | -2.94% | 0.05% | -3.18% |
| NC(=O)Cn1nc2n(CCC(=O)NC3CCCCC3)c(=O)c3ccccc3n2c1=O | 14.53% | 0.47% | -26.54% |
| CC(C)NC(=O)CSc1nnc2c(=O)n(Cc3ccc(F)cc3)ccn12 | 4.17% | 2.95% | -22.73% |
| CCc1nnc2ccc(S(=O)(=O)N(Cc3cccc(OC)c3)c3ccc(F)cc3)cn12 | 3.57% | 1.64% | -8.65% |
| COc1ccc(-c2cc3c4nn(CC(=O)Nc5cccc(OC)c5)c(=O)n4ccn3n2)cc1 | 10.26% | 17.22% | -23.01% |
| COc1cccc(-n2ccn3c(SCC(=O)N4CCN(c5ccccc5F)CC4)nnc3c2=O)c1 | 17.26% | 0.16% | -10.18% |
| COc1ccc(-c2cc3c4nnc(SCC(=O)Nc5ccccc5F)n4ccn3n2)cc1 | 6.81% | -0.08% | -26.1% |
| Cc1ccc(-c2ccc3nn(Cc4nc(-c5ccc(Cl)cc5)no4)c(=O)n3n2)cc1C | 7.1% | 1.35% | -12.88% |
| Cc1cccc(N(C)C(=O)Cn2nc3cc(C)nc(Nc4ccc(F)c(C)c4)n3c2=O)c1 | 4.58% | 2.18% | -4.41% |
| O=C(CSc1nnc2c(=O)n(-c3cccc(F)c3)ccn12)N1CCN(c2ccc(F)cc2)CC1 | 10.19% | 2.58% | -3.61% |
| COc1ccc(NC(=O)Cn2nc3nc(Nc4ccc(F)cc4)ccn3c2=O)cc1F | 11.34% | 0.24% | -11.45% |
| COc1cccc(-n2ccn3c(SCC(=O)N4CCN(c5ccc(F)cc5)CC4)nnc3c2=O)c1 | 8.66% | 0.06% | -10.47% |
| CCc1nnc2c(SCC(=O)Nc3ccc(C(C)=O)cc3)nc3ccccc3n12 | 9.87% | 2.43% | -19.53% |
| Cc1nnc2c(S(=O)(=O)N(Cc3ccccc3Cl)c3ccc(F)c(F)c3)cccn12 | 13.53% | 0.59% | -7.47% |
| COc1cccc(-c2nc(CSc3nc4ccccc4n4c(C)nnc34)c(C)o2)c1OC | 8.41% | 0.37% | -19.84% |
| COc1ccc(N(Cc2ccc(F)cc2)S(=O)(=O)c2ccc3nncn3c2)cc1 | 12.52% | 2.69% | 2.37% |
| CC(C)c1nnc2c(SCC(=O)Nc3cccc(Cl)c3)nc3ccccc3n12 | 10.95% | 2.12% | -14.08% |
| Cc1ccc(-c2ccc3nn(CC(=O)Nc4ccc(C(C)C)cc4)c(=O)n3n2)cc1C | 2.75% | 3.46% | -11.72% |
| O=C(CSc1nnc2c3cc(-c4ccc(F)cc4)nn3ccn12)NCCc1ccccc1 | 7.72% | 2.21% | -23.19% |
| CCOc1cccc(CNC(=O)CCc2nnc3ccc(-c4ccc(C)cc4)nn23)c1 | 8.62% | 2% | -6.55% |
| COc1ccc(-n2ccn3c(-c4cccc([N+](=O)[O-])c4)nnc3c2=O)cc1 | 3.7% | 0.19% | -14.9% |
| CCc1nnc2c(S(=O)(=O)N(Cc3cccc(OC)c3)c3cccc(C)c3)cccn12 | 0.84% | 7.06% | -5.34% |
| Cc1ccc(CSc2nnc3c(=O)n(-c4ccc(Br)cc4)ccn23)cc1 | 11.07% | 8.75% | -7.86% |
| COc1cccc(CNC(=O)CSc2nnc3ccc(C(=O)Nc4cccc(F)c4)cn23)c1 | -3.24% | 0.25% | -5.04% |
| Cc1cccc(NC(=O)Cn2nc3c(SCc4ccccc4)nccn3c2=O)c1C | 5.49% | 0.78% | -13.96% |
| CC(=O)c1cccc(NC(=O)CSc2nnc3ccc(C(=O)Nc4cccc(F)c4)cn23)c1 | 7.28% | 5.29% | -6.79% |
